Data on 18 compounds can be found in PubChem BioAssay AID743245 (National Center for Advancing Translational Sciences (NCATS), 2014).

Some of the results follow. Inconclusive results are not listed. Active and inactive are the calls of the source. Calls follow the shape of the dose curve; as a rule, active = well fitted inhibition curve with a large enough effect; inconclusive = small, poorly fitted or top-dose-only effect; inactive = flat fitted curve, though single readings scatter.
% is scaled to controls: 0 for no effect and ±100 for the full control effect.

In this assay the target is ATP-dependent Clp protease proteolytic subunit (Bacillus subtilis (strain 168)) (UniProt P80244). Kind of assay: qHTS Assay for Activators of ClpP: Hit Validation of Inhibitors. Also: nearly all actives have a fitted effect of over 70% in size. Particulars: purified B. subtilis ClpP, FRET-FV substrate cleavage, 20 min; series mostly up to 57.5 µM; activity change, negative = inhibition: at the top concentration. From the text: The Clp protease proteolytic subunit (ClpP) is the core unit of the Clp complex belonging to the peptidase family S14 that hydrolyzes protein into small peptides in the presence of ATP and magnesium. It is ubiquitously expressed and is the major protease in bacteria. […] Unlike common antibiotics that simply interfere with the essential enzyme activity, ADEP binding activates the ClpP core in the absence of the regulatory Clp-ATPases leading to uncontrolled proteolysis and eventually cell death. Activators binding to the docking site on ClpP can also block formation of the ClpXP and ClpA/C-P holoenzyme complexes interfering with the normal biological functions of ClpP and thus have the potential to become new anti-microbials. To identify activators of ClpP, a FRET based quenching reversal assay was developed using a purified B. subtilis ClpP and a decapeptide substrate (FRET-FV). The FRET-FV is tagged with a fluorescent molecule amino benzoic acid (donor) at the N-terminus and a nitrotyrosine quencher (acceptor) at the C-terminus. FRET-FV cleaves upon activation of ClpP with ADEP treatement and reverses the quenching effect of the nitrotyrosine causing an increase in fluorescence emission signal at 430nm. This assay was used to screen the Molecular Libraries Small Molecule Repository (MLSMR). NIH Molecular Libraries Probe Production Centers Network [MLPCN] NIH Chemical Genomics Center [NCGC] MLPCN Grant: MH095569 Assay Submitter (PI): Michael Maurizi, National Cancer Institute
Chain of ATP-dependent Clp protease proteolytic subunit (Bacillus subtilis (strain 168)) (P80244 whole entry, looked up): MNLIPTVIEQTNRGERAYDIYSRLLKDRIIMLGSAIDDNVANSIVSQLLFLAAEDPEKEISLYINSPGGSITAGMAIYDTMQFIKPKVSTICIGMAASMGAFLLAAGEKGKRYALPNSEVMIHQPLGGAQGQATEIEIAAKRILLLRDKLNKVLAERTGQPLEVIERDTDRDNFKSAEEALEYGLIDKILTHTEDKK
Two and a half microL/well of purified enzyme solution (final concentrations 10 microg/mL B. subtilis ClpP in 100 mM Tris/HCl pH8, 100 mM KCl, 0.05% low protease BSA, 2.5% glycerol, 0.01% Tween-20 buffer) was dispensed into 1536-well assay plates (Greiner, black solid, medium-binding plates) with Aurora Discovery BioRAPTR Flying Reagent Dispenser (FRD, Beckton-Dickenson). Compound solution (23 nL) was transferred to the assay plate using Kalypsys pin tool equipped with a 1536-pin tool. One and a half microL/well substrate solution (final concentrations 3 microM FRET-FV substrate in 100 mM Tris/HCl pH8, 100 mM KCl, 0.05% low protease BSA, 2.5% glycerol, 0.01% Tween-20 buffer) was then added for a total of 4 microL final reaction volume. FRET signals at time 0 and after 20 min room temperature incubation were obtained using the PerkinElmer Envision plate reader with 320nm excitation and 430nm emission filters. Delta FRET value (Time 20 - Time 0) was calculated and normalized to the delta FRET value of positive control ADEP (5.8 microM final concentration) and negative control DMSO and no enzyme wells.
As to `Fc1cc(F)c2nc(Nc3nc4c(F)cccc4s3)sc2c1`, the Potency is 4.85 µM (active).
Same read-out and setting: with `CCOc1ccc(-c2nnc(-c3ccco3)o2)cc1` the figure was 21.7 µM (active); with `COc1ccccc1CNC(=O)c1ccccc1NC(=O)c1nsc2ccccc12`, 24.3 µM (active); with `Cc1cccc(-c2oc3ccc(-c4ccc5c(c4)OCO5)cc3c2C#Cc2cncn2C)c1`, 24.3 µM (active).
On the same count and under the same terms, with `CN(C(=O)c1cc2c(=O)n3ccccc3nc2s1)C1CCCCC1` the figure was 13.7 µM (active); with `O=C(Nc1ccc2oc(-c3ccc4ccccc4c3)nc2c1)c1cccs1`, 10.9 µM (active).
As to `CCN(CCCNC(=O)c1cc2c(=O)n(CC)c3ccccc3c2s1)Cc1ccccc1`, the “activity change, negative = inhibition” value was -0.109% (inactive).
Consider `COc1ccc(CCNC(=O)c2ccc3c(c2)sc2nc(-c4ccc(C)cc4)cn23)cc1OC`, for which the Potency was 27.3 µM (active).
On the same count and under the same terms, with `Cc1nc2sc(C)c(C)n2c(=O)c1S(=O)(=O)NCCc1ccc(Cl)cc1` the figure was 24.3 µM (active).
For the compound `COc1cc2[nH]c(=O)n(Cc3ccc(C(=O)NCc4ccc(C)cc4)cc3)c(=O)c2cc1OC`, the “activity change, negative = inhibition” value is -21.1% (inactive).
For `CC(C)n1c(-c2cccs2)nc2ccccc21`, the Potency is 21.7 µM (active).
Turning to `CCCCN(C)c1ccc([N+](=O)[O-])cc1`, the “activity change, negative = inhibition” value was -1.43% (inactive).
With `COc1ccccc1NC(=O)c1oc2ccccc2c1NC(=O)COc1ccccc1OC`, the Potency is 21.7 µM (active).
As for `CCOc1ccc(-c2cc(C)n3nc(C(=O)Nc4ccc(C)c(C)c4)cc3n2)cc1`, the “activity change, negative = inhibition” value was 0.34% (inactive).
For the compound `CCOC(=O)N1CCN(C(=O)c2ccc3nc4cc(Cl)ccc4c(=O)n3c2)CC1`, the Potency is 27.3 µM (active).
With `COc1ccc(CNC(=O)COC(=O)CCS(=O)(=O)c2ccc(C)cc2)cc1OC`, the “activity change, negative = inhibition” value is -0.566% (inactive).
In the case of `Cc1cccc(NC(=O)c2nnn(CC(=O)Nc3ccc(C(C)C)cc3)c2N)c1C`, the “activity change, negative = inhibition” value was -4.1% (inactive).
Still for that read-out and setting: with `CCCCn1c(=O)c2oc3ccccc3c2n(CC(=O)Nc2ccccc2OC)c1=O` the figure was -3.85% (inactive).
